# Test results reported in the supplement of paper PMC6555819.
# Columns and labels:
# Test in all cases: PBM binding z-score (relative to random genomic background probes); higher = stronger binding; sequences stand for … in GC…GCGATTGACAGCGTAGAATGAAGG
# [1] = test system: RARb homodimer (NR concentration 270 nM)
# Outline: (§1)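 Scanned fluorescence from custom Agilent 4×180K protein-binding microarrays was regression-normalized. Binding z-scores use random background probes as reference. Ligand-free nuclear receptor dimers were incubated on the arrays for 1 h and detected with antibodies against each partner (one per run).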
# [2] = test system: RARg:RXRa (NR concentration 270 nM, RXRa partner concentration 90 nM)
# Outline: as §1
# [3] = test system: RARg homodimer (NR concentration 270 nM)
# Outline: as §1
# [4] = test system: RXRa DBDmut IVT, anti-RXR (DBD mutation: RXRa K156A/R161A, NR concentration 90 nM)
# Outline: as §1
# [5] = test system: RXRa homodimer (NR concentration 180 nM)
# Outline: as §1
# [6] = test system: THRa:RXRa (NR concentration 90 nM, RXRa partner concentration 90 nM)
# Outline: as §1
# [7] = test system: THRa homodimer (NR concentration 90 nM)
# Outline: as §1
# [8] = test system: VDR homodimer (NR concentration 270 nM)
# Outline: as §1
Sequence,PBM binding z-score [1],PBM binding z-score [2],PBM binding z-score [3],PBM binding z-score [4],PBM binding z-score [5],PBM binding z-score [6],PBM binding z-score [7],PBM binding z-score [8]
TCATAGAGGTAAAGGTGAAAGTCGAACGATATGA,1.69,1.9,1.52,0.528,2.39,1.67,-0.473,-0.362
CCTACTGGGCCATCGGGTCATTGATATCAACGTT,2.25,2.25,1.72,-0.759,1.89,2.86,1.94,1.68
CGAACTGGGTCAGAACAGGACAGTGAAGGATGAT,1.53,1.84,2.27,0.00591,1.26,3.55,-0.0909,0.0814
TAGCCTAGGTCAGGTCGGGCCAGTATACGCTATA,2.67,2.95,4.12,-0.81,1.62,3.92,0.761,0.0294
TAGCCCAGGTCATTCAGGGGCCAGTATAGAAAGC,3.34,6.39,4.29,2.4,3.39,3.71,1.48,2
CCAGACAGGTGAGAAGGTGACTCAGCCTCGATTA,1.23,1.04,0.771,-0.175,0.552,0.445,0.379,-0.284
CGAACGAGGGCATGAGTTGACAGCAAATGCCGAT,0.912,1.52,1.6,2.28,0.957,1.45,-0.266,1.65
